In all, about 370,000 compounds went through this assay and about 4,100 (1.1%) were called active. The sample holds actives, similar compounds and a random draw of the others, so the mix is not that of the screen.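 The calls were made as follows: active = inhibition above the mean over all tested compounds plus 3 SD (cut at about 3.6% in these data); inactive = the rest.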

This assay in a line: DAX1 (NR0B1) inhibitors on StAR promoter, primary screen, cell-based, luminescence, SF-1 (NR5A1), full-length DAX-1 (AID 652010).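 Also: 0% = DAX-1 cells with DMSO and 100% = cells lacking DAX-1 with DMSO.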 To be noted: HEK293T StAR-luciferase reporter, SF-1/DAX-1 repression relief; at 6.8 µM; stronger effect = higher value.
With `CCOC(=O)N1CCN(C(=O)c2ccc3nc4cc(Cl)ccc4c(=O)n3c2)CC1`, the inhibition is -1.01% (inactive).

In the case of `COc1ccc(-n2c(SCC(=O)Nc3ccc4cn[nH]c4c3)nnc2-c2cccnc2)cc1`, the inhibition is 0.02% (inactive).

Consider `Cc1ccnc(NC(=O)CCCOc2ccccc2)c1`, for which the inhibition is 0.57% (inactive).

Consider `Cc1ccccc1C(=O)N[C@H](C(=O)N1CCC[C@H]1C(=O)NCc1ccccc1)C(C)C`, for which the inhibition was 0.49% (inactive).

As for `CCOC(=O)N1CCN(C(=O)C[C@H]2C[C@@]3(C(=O)OC)C(=C[C@H](C(C)(C)C)O[C@@H]3C)N(Cc3ccc(Cl)cc3Cl)C2=O)CC1`, the inhibition was -1.88% (inactive).

Take `Nc1ccc2c(c1)C(O)c1ccc(Cl)cc1-2` (stereo not drawn): the inhibition is 0.66% (inactive).

Regarding `COC(=O)c1cccc(Cn2ccc3ccc(-c4ccc5ccn(C(=O)C6CCCCC6)c5c4)cc32)c1`, the inhibition was 0.41% (inactive).

On to `Cc1ccc(Cn2cc(CN3[C@@H](C)COc4cc(Br)ccc4S3(=O)=O)nn2)cc1`, for which the inhibition is -0.52% (inactive).

As for `Cc1nc(-c2ccc(NC(=O)c3cccs3)cc2)cs1`, the inhibition was 3.66% (active).

Turning to `S=C1NC(c2ccccc2)=NCN1c1ccc(Br)cc1`, the inhibition is 0% (inactive).

Take `Nc1[nH]c(/C=C2/CCCCC2n2[nH]c(=O)n(-c3ccccc3)c2=O)c(Cc2ccccc2)[n+]1Cc1ccccc1` (stereo not drawn): the inhibition was -0.55% (inactive).

Regarding `CC(=O)Nc1cccc(C(=O)OCC(=O)NCc2cc(C)c(O)c(C)c2)c1`, the inhibition was 2.37% (inactive).

In the case of `O=C(CSc1nc2ccccc2n1Cc1ccccc1Cl)N/N=C\c1c[nH]c2ccccc12`, the inhibition is -0.91% (inactive).

As for `COC(=O)C1=C(C)N(Cc2ccc(C(F)(F)F)cc2)C(=NCc2ccc(C(F)(F)F)cc2)NC1c1cccc(Cl)c1` (stereo not drawn), the inhibition was 0.24% (inactive).

On to `Cc1ccc(-n2c(COc3ccccc3)nnc2SCC(=O)Nc2ccc3c(c2)OCCO3)cc1`, for which the inhibition is -2.9% (inactive).

Turning to `O=C(NCCc1ccc(F)cc1)c1ccc2nccnc2c1`, the inhibition was 7.15% (active).

As for `CC(C)CNS(=O)(=O)CC1NCCc2ccccc21` (stereo not drawn), the inhibition is -0.78% (inactive).

Regarding `O=C(CC1C(=O)NCCN1Cc1ccc(-c2ccccc2)cc1)NCC1CCOCC1` (stereo not drawn), the inhibition is -0.29% (inactive).

On to `FC(F)(F)Oc1ccc(-c2cn3cccnc3n2)cc1`, for which the inhibition is 1.35% (inactive).

Regarding `O=C(c1ccncc1)N1CC[C@H]2[C@H](CCCN2Cc2ccc(F)cc2)C1`, the inhibition was -0.35% (inactive).

As to `COc1ccnc(C(=O)N2CCC(Oc3cccnc3)CC2)c1`, the inhibition was -0.42% (inactive).

On to `O=C1C(C=NCC2CCCO2)=C(O)c2ccccc21` (stereo not drawn), for which the inhibition was 4.59% (active).

For `O=C(Nc1cccc(F)c1)c1coc(=O)c(Br)c1`, the inhibition was 0.24% (inactive).

For the compound `C=CCN1C(=O)[C@@H](CC(=O)NCCCOCCCC)[C@]2(C(=O)OCC)CCCCC/C=C/12`, the inhibition is 0.1% (inactive).

On to `CC(C)(C)c1ccc(S(=O)(=O)NCC2CCN(C(=O)C(=O)c3cc4ccccc4o3)CC2)cc1`, for which the inhibition was -1.6% (inactive).

Regarding `COc1cc(OC)cc(-c2nc(=S)n3ccsc3n2)c1`, the inhibition was -0.3% (inactive).

Take `O=C(O)Cn1c(Cc2ccccc2)nc2ccccc21`: the inhibition was 0.13% (inactive).

For `CC(C)(C)OC(=O)NCc1cc(F)ccc1/C=C/S(=O)(=O)NCCc1ccccc1`, the inhibition is -0.93% (inactive).

On to `O=C(c1cnn2ccccc12)N1CCc2ccccc21`, for which the inhibition was 6% (active).

`CCC(=O)NC(=Nc1nc2ccccc2s1)NC(=O)CC`: the inhibition was 3.92% (active).

`O=C(Nc1ccc(Br)cc1)OCCN1C(=O)CCC12CCC(c1ccccc1)CC2` (stereo not drawn): the inhibition was 0.27% (inactive).

`O=C(NCCc1c[nH]c2ccccc12)OCc1cn(-c2c(F)cccc2F)nn1`: the inhibition was -0.6% (inactive).

As to `COc1cc(C=C(OC(C)=O)c2ccc3c(c2)OCO3)cc(OC)c1OC`, the inhibition was -1.67% (inactive).

On to `CCOC(=O)N1CCN(C(=O)C[C@@H]2C(=O)N(CCc3ccc(Cl)cc3)C3=CCCC[C@]32C(=O)OCC)CC1`, for which the inhibition was -2.96% (inactive).

Turning to `Cc1ccc(NC(=O)c2csc3c2CCCC3)cc1`, the inhibition was 4.28% (active).

On to `C=CCN1C(=O)[C@@H](CC(=O)N2CCN(C(=O)c3ccco3)CC2)[C@]2(C(=O)OC)CCCCC=C12`, for which the inhibition was 0.15% (inactive).

As to `O=C(NCCc1csc(-c2ccccc2)n1)c1ccccc1F`, the inhibition was -1.18% (inactive).

In the case of `CN(CC(=O)Nc1cccc(F)c1)C(=O)C1CC(=O)N(CCc2ccccc2)C1` (stereo not drawn), the inhibition was 4.19% (active).

`CC[C@]1(O)CC2CN(CCc3c([nH]c4ccccc34)[C@@](C(=O)OC)(c3cc4c(cc3OC)N(C=O)[C@H]3[C@@](O)(C(=O)OC)[C@H](OC(C)=O)[C@]5(CC)C=CCN6CC[C@]43[C@@H]65)C2)C1` (stereo partly drawn): the inhibition is 12.9% (active).

For the compound `COc1ccc2cc(CCl)c(Cl)nc2c1`, the inhibition was -0.14% (inactive).

On to `O=C(C1CCCN1S(=O)(=O)c1ccccc1)N1CCc2ccccc2C1` (stereo not drawn), for which the inhibition is -0.56% (inactive).

For the compound `O=C(CSc1nc2ccccc2n1Cc1ccccc1)NNC(=S)Nc1ccccc1`, the inhibition was -1.17% (inactive).

For the compound `CCCCCCNC(=O)O[C@H]1CN(C(=O)OC(C)C)N(C(=O)OC(C)C)[C@@H]2CN(S(=O)(=O)c3ccc(C)cc3)C[C@]12O`, the inhibition is 4.45% (active).

For `Cc1ccc(CSc2nnc(SCC(=O)NN=Cc3cc(Br)ccc3F)s2)cc1`, the inhibition is -0.52% (inactive).

Regarding `C[C@H](C(=O)N(C)c1ccccc1)[C@@H](O)c1ccc(Cl)cc1`, the inhibition was -0.7% (inactive).

With `CC(C)N1CCCCC(NC(=O)c2ccc3ccccc3c2)C1=O` (stereo not drawn), the inhibition was 0.26% (inactive).

Regarding `CCC(=O)OCCCN1C(=O)CCC12CCC(c1ccccc1)CC2` (stereo not drawn), the inhibition is 0.13% (inactive).

As for `COCC(=O)N[C@@H]1C[C@@H]2O[C@@H](CO)CC[C@@H]2O[C@@H]1CCc1ccc(-c2ccccc2)cc1`, the inhibition was -0.14% (inactive).

Consider `CC(=NNC(N)=O)C1CC2CCC1CC2` (stereo not drawn), for which the inhibition is 1.47% (inactive).

For `COc1ccc(Nc2ncc(F)c(N3CCOCC3)n2)cc1`, the inhibition is 4.78% (active).

In the case of `O=C(CSc1nnc(CNC(=O)c2ccc(F)cc2)o1)Nc1ccc2c(c1)OCO2`, the inhibition was -1.07% (inactive).

`CC1CCN(CCCNC(=O)CN2C(=O)CSc3ccc(S(=O)(=O)N4CCCCC4)cc32)CC1`: the inhibition is 4.58% (active).

On to `Cc1c(C(C)c2ccccc2O)[nH]c2ccccc12` (stereo not drawn), for which the inhibition was -1.62% (inactive).

As to `COc1ccc(CCNC(=O)COC(=O)Cc2cccc(F)c2)cc1`, the inhibition was 2.2% (inactive).

With `CCCc1cc(C(=O)Nc2ccc(C(=O)OC)cc2)cs1`, the inhibition is 7.38% (active).

For `CCCCSc1nnc(-c2ccc(NC(=O)CC)cc2)n1C`, the inhibition was -0.29% (inactive).

Turning to `Cc1ccc(NC(=O)Nc2cc(C)nn2-c2ccccc2)cc1`, the inhibition is -0.81% (inactive).

With `CSc1ncnc2c1ncn2CCCNCc1cccs1`, the inhibition is 0.19% (inactive).

Regarding `COc1cc(Cl)ccc1OCc1cc(C(=O)N2CC[C@@H]3CCCC[C@H]3C2)no1`, the inhibition is 3.53% (inactive).

`Cc1ccc(C(=O)O/N=C(\N)c2ccccn2)cc1Cl`: the inhibition was 1.79% (inactive).

As to `NS(=O)(=O)c1ccc2nc(NC(=O)C3=COCCO3)sc2c1`, the inhibition is 9.6% (active).

Regarding `CC(=NCC1CCCO1)c1c(O)[nH]c(=O)[nH]c1=O` (stereo not drawn), the inhibition is 1.34% (inactive).

For the compound `Cc1sc2ncnc(N3CCC(C(=O)Nc4ccc(F)cc4Cl)CC3)c2c1C`, the inhibition is 1.94% (inactive).

As for `COc1ccc(-c2cc(-c3nnc(SCC(=O)Nc4cccc5ccccc45)n3N)[nH]n2)cc1`, the inhibition is -0.22% (inactive).

`Cc1ccccc1Nc1nc(N)nc(COC(=O)CCC(=O)c2ccc(F)cc2)n1`: the inhibition was 1.74% (inactive).

Regarding `COC(=O)[C@@]12CCCCC3=C1N(CCC3)C(=O)[C@H]2CC(=O)NCc1cccc2ccccc12`, the inhibition was -0.9% (inactive).

For `O=C(c1ccc(Cl)c(S(=O)(=O)N2CCCCC2)c1)N1CCCCCC1`, the inhibition is -3.11% (inactive).

On to `COc1ccc(C(=O)COC(=O)c2nn(C)c(=O)c3ccccc23)c(OC)c1`, for which the inhibition was 1.33% (inactive).

As for `CC(C)Cc1cc(C(=O)Nc2cc(Br)ccc2O)no1`, the inhibition is 1.06% (inactive).

`C=CCN1C(=O)[C@@H](CC(=O)NCC2CCCCC2)[C@]2(C(=O)OC)CCCCC=C12`: the inhibition was 0.53% (inactive).

For `Cc1ccccc1OCCC(=O)OCC(=O)NCCc1ccc(S(N)(=O)=O)cc1`, the inhibition is 2.36% (inactive).

`CCOC(=O)[C@]12CCCCC/C=C\1N(Cc1ccc(OC)cc1)C(=O)[C@H]2CC(=O)NCCCN1CCCC1=O`: the inhibition was 0.28% (inactive).

In the case of `CC1CCN(C(=S)c2ccc(-c3ccc(Cl)cc3Cl)o2)CC1`, the inhibition is 0.67% (inactive).

For the compound `COc1cc(CO)ccc1OCC(=O)Nc1cccc2ccccc12`, the inhibition was -3.43% (inactive).

For `Fc1ccccc1-c1cc2cc3c(cc2cn1)OCO3`, the inhibition is 1.9% (inactive).

Take `Cc1cccc(C(=O)Nc2c(-c3ccc(F)cc3)nc3ncccn23)c1`: the inhibition was -1.21% (inactive).

For the compound `COc1ccc(NC(=O)C2=CC(c3ccc(OC)c(OC)c3)=NS(=O)(=O)N2C)cc1`, the inhibition is -5% (inactive).

For `COc1ccc(C2CC(c3cccs3)=Nc3ccccc3S2)cc1OC` (stereo not drawn), the inhibition is 1.16% (inactive).

Consider `CCN(CC(=O)Nc1c(F)cccc1F)C(=O)c1cnc(C)cn1`, for which the inhibition was 4.81% (active).

Turning to `CN(CCc1ccccc1)c1ccc([N+](=O)[O-])cn1`, the inhibition was -0.34% (inactive).

As to `C=C(C)C#CC(Cc1ccccc1)NCC1CC1` (stereo not drawn), the inhibition is -0.89% (inactive).

Turning to `CC(C)c1ccc(Nc2nnc(SCC(=O)c3nnc(-c4ccccc4)o3)s2)cc1`, the inhibition is 5.21% (active).

For the compound `CCOC(=O)[C@]12CCCC3=C1N(CCC3)C(=O)[C@@H](CC(=O)NCc1cccs1)C2`, the inhibition is 0.02% (inactive).
